Data published in ChEMBL document CHEMBL3988442, “University of Dundee, Small-Polar-MMV Screening Library” (2021).
Among all 48,000 compounds or so, about 13,000 (27%) showed an effect of 50% or more. The list shows a part of the results.

The compounds below were run on Wolbachia pipientis (assay: Anti-Wolbachia Cell-Based Screen). Conditions: 5 µM.
Assay type: functional
Set-up: scale not given: in the data most compounds retested in dose-response had high values

SMILES | Percent Effect [%]
COCC(=O)N[C@H](C)c1onc(-c2ccccc2)c1C(=O)O | -4.041
Cc1ccc(NC2CCN(C(=O)CCc3cscn3)CC2)nn1 | 118.6
Cc1cnn(C2CN(c3nc(-c4ccncc4)nc4c3CCC4)C2)c1 | -2.167
Cc1nc(C(=O)N2CCC3(CC2)CC(=O)N(CC2CCCO2)C3)cs1 (stereo not drawn) | 9.74
CCOCC1CC2(CCN(C(=O)C3CC=CC3)CC2)CO1 (stereo not drawn) | -13.65
CCn1cc(CN2CCC(O)(Cn3ccc4ncccc43)CC2)cn1 | 79.32
Cc1cc(C)c2c(c1)C1(CC(=O)Nc3c1cnn3C(C)C)C(=O)N2 (stereo not drawn) | -4.592
COc1ccccc1C1CNC(=O)c2nc(-c3c(C)n[nH]c3C)[nH]c2C1 (stereo not drawn) | -21.26
COc1ccc(Br)cc1Cn1nc(C(N)=O)ccc1=O | 5.156
COC(=O)c1ccc2ccn(CC3CCCCO3)c(=O)c2c1 (stereo not drawn) | -39.6
CCOc1cccc2c1OCC(=O)N(c1ccc3c(c1)OCCO3)C2 | 123.7
Cc1cccc(CN2CCc3ncnc(C4CC4)c3CC2)n1.O=C(O)C(F)(F)F | 113.1
COCCNCc1cc2ccc(C)c(C)c2[nH]c1=O | 110.6
CCC(CC)c1nnc(NC(=O)N2CCCC(NC(C)=O)C2)s1 (stereo not drawn) | -9.059
O=C(N1CCOCC1)N1CC[C@H]2[C@@H]1CCC(=O)N2c1ccccc1 | -0.9647
CCn1ccnc1CN(C)Cc1nc(Cc2cccc(F)c2)no1 | 17.71
CC(C)N(C(=O)c1csc(-c2ccoc2)n1)C1CCOCC1 | -5.774
COCc1cc(NCc2ccccc2OC)ncn1 | -8.883
CCc1nc(C)c([C@H]2CN(C)C[C@@H]2C(=O)Nc2cccc3cn[nH]c23)[nH]1 | -9.056
CC(C)C(=O)NCCC(=O)N1CCN(c2ccccn2)CC1 | 125.4
Cc1nc(C)c(C(=O)N2CCc3ccc(F)cc3C2C)o1 (stereo not drawn) | 2.437
Cn1nc(C#N)c2c1CN(C(=O)c1nc[nH]n1)CCC2 | -49.74

SMILES | Percent Effect [%]
CN(C1CCCCC1)S(=O)(=O)N1CCN(Cc2ccco2)CC1 | 20.54
CO[C@H]1CN(C(=O)c2cccnc2)[C@@H]2CCCO[C@H]12.O=C(O)C(F)(F)F | 121
CS(=O)(=O)CCNC(=O)N(Cc1ccoc1)C1CCCCC1 | -12.04
Cc1ncc(CNC(=O)CCc2ccccc2F)c(C2CCCN2C)n1 (stereo not drawn) | 94.99
O=C(NCc1cc[nH]n1)N1CCN(c2ncccn2)CC1 | 105.7
CCN(Cc1cnn(C)c1)C(=O)c1ccccc1O | -0.8063
Cc1nc(-c2ccc(C(=O)O)cc2)cc(C2CCN(C(C)C)CC2)n1 | 130.3
N#Cc1cc(C(F)(F)F)ccc1NCC1CCS(=O)(=O)CC1 | -17.13
CC(=O)NCC(Cc1cccc(F)c1)n1cccc1 (stereo not drawn) | 7.369
CC(C)c1cc(C(=O)NCC2CCCN(c3ncccn3)C2)n(C)n1 (stereo not drawn) | 135
Cc1nc(CNC2CCCN(c3cccnn3)C2)no1 (stereo not drawn) | 0.4362
COC(=O)C(c1ccccc1)N(C)C(=O)c1ccnc(C)n1 (stereo not drawn) | 100.7
Cc1ccc(C(=O)N2CCC3(CC2)CC(NC(=O)C(C)C)CO3)cc1 (stereo not drawn) | -11.34
Cc1nc(C2CCCN(C(=O)c3ccc(S(C)(=O)=O)cc3)C2)no1 (stereo not drawn) | 120.9
O=C(CCCn1nnc(-c2ccc(F)cc2)n1)N1CCOCC(CO)C1 (stereo not drawn) | -1.392
Cc1ccc(C(=O)N2CCc3ncccc3C2)cc1N1CCNC1=O | 0.3953
COc1nn(C)c2c1CCCN(C(=O)c1c[nH]cn1)C2 | -44.84
O=C(C1CC=CC1)N1C[C@@H]2CN(Cc3ccsc3)CCO[C@@H]2C1.O=C(O)C(F)(F)F | 1.635
Cc1c(C(=O)NS(=O)(=O)c2ccsc2)cnn1CC(C)C | 9.8
COc1ccc2c(ccn2CCC(=O)Nc2n[nH]c(CC(C)C)n2)c1 | 106.4
CCN(C)C(=O)c1ccc2c(c1)C(c1nc[nH]n1)CN2S(C)(=O)=O (stereo not drawn) | -2.777
CC(C)[C@H]1CN(C2Cc3ccccc3C2)C[C@@H]1NS(=O)(=O)N(C)C | -3.523

SMILES | Percent Effect [%]
CC(CNC(=O)N1CCN(c2ncccn2)CC1)Cc1cccs1 (stereo not drawn) | -35.53
O=C(NCC1OCCc2cn(CC3CCOCC3)nc21)c1ccncc1.O=C(O)C(F)(F)F (stereo not drawn) | -2.103
O=C(Nc1cnccn1)[C@@H]1COC[C@H]2CN(C3CCCC3)C[C@H]21.O=C(O)C(F)(F)F | 2.256
CCc1nc(CN2CCCN(C(=O)CC3CCCC3)CC2)cs1 | -10.08
COc1ccc2c(c1)C1(CCN(Cc3cccnc3)CC1)N(C)CC2.O=C(O)C(F)(F)F.O=C(O)C(F)(F)F.O=C(O)C(F)(F)F | 47.52
Cc1nn(C)c(N2CCOCC2)c1CNC1CCN(C(C)(C)C)CC1 | -15.17
Cl.Clc1cccc(N[C@H]2CCCN[C@H]2Cc2ccccc2)c1 | 152.2
CN(CC(=O)NCCC#N)C(c1ccccc1)c1ccc(F)cc1 (stereo not drawn) | 2.68
CCn1ccnc1CN(C)C1CCCN(Cc2ccccc2F)C1 (stereo not drawn) | -12.96
Cc1nc(CN2CCCC(N(C)Cc3cnc(C)s3)C2)no1 (stereo not drawn) | 2.952
Cc1cnc(N2C[C@@H]3CN(C4CCOC4)CCC[C@]3(C(=O)O)C2)nc1.O=C(O)C(F)(F)F (stereo partly drawn) | 115.6
NC(=O)[C@@H]1Cc2ccccc2CN1CCc1cccs1 | -22.09
CCC(C#N)NC(=O)c1ccc(Oc2cccnc2)cc1 (stereo not drawn) | -3.415
Cc1ccccc1C1(C(=O)N2CCOC(C)C2)CCOCC1 (stereo not drawn) | -22.89
Cc1ccc(Nc2nccc(C3CN(CC(N)=O)C3)n2)nc1 | -11.37
CC(C)C(=O)N1CCN(CC(O)c2cc(Cl)ccc2Cl)CC1 (stereo not drawn) | 10.47
CCOc1ccc(NC(=O)c2cnc(N3CCCC3)nc2C)cc1 | 17.2
CC(=O)N(C)c1nc(Cn2nnnc2C(C)(C)C)cs1 | 75.49
O=C(C1CC1)N1CC[C@H](c2nnc(-c3ccccc3F)o2)C1 | -4.544
CC(NC(=O)CNCCn1cccn1)c1ccc2c(c1)CCCC2 (stereo not drawn) | 2.456
COc1ccc(OCCCNC(=O)NCc2csc(C)n2)cc1 | -1.518
CC(C)CC(c1nc(-c2cnn(C)c2)no1)N1CCCCC1=O (stereo not drawn) | 17.74

SMILES | Percent Effect [%]
Cc1cccc(NC(=O)N2CCC3(CC(=O)N(c4ccsc4)C3)C2)c1 (stereo not drawn) | 111.9
O=C(CSc1nc2c(cnn2CCO)c(=O)[nH]1)N1CCCCCC1 | -26.62
COc1ccccc1OC1CN(C(=O)C(c2ccc(F)cc2)N(C)C)C1 (stereo not drawn) | -23.44
N#CCCCS(=O)(=O)NC(=O)c1cccc(Cl)c1F | -1.006
O=C(c1ccc2c(c1)OCO2)N1C[C@H](OCC2CC2)[C@H]2COC[C@H]21 | -18.04
Cc1nc(NCc2nccn2C)cc(C2COCCN2)n1 (stereo not drawn) | 145.4
CSc1ccsc1C(=O)NS(=O)(=O)c1cnn(C)c1 | -33.43
N#Cc1ccc(CN2CCC(CCc3ccc(O)cc3)CC2)cc1 | -49.48
Cc1cc(N2CCC(NC(=O)CCC3CCCO3)CC2)nc(C)n1 (stereo not drawn) | 7.946
CN(C)CCO[C@H]1CN(C(=O)c2ccc3c(c2)OCO3)[C@@H]2COC[C@H]12 | -7.678
CC(C)(C)c1ccc2c(c1)CCN2C(=O)c1[nH]c(=O)[nH]c(=O)c1N | 1.564
O=C(c1nc(=O)[nH][nH]1)N1CCCC(c2cc(C(F)(F)F)[nH]n2)C1 (stereo not drawn) | -1.931
CCc1nc(CN2CCCC(N(C)Cc3cnn(C)c3)C2)no1 (stereo not drawn) | 10.72
Cc1cccc(OC2CCN(c3ccc(C#N)cn3)CC2)n1 | -50.95
COc1ccc(-c2noc(C(N)CCSC)n2)cc1OC (stereo not drawn) | 100.4
Nc1ncccc1CN1CCCn2nc(CCC(=O)NC3CC3)cc2C1 | 172.9
CCN1CC(C(=O)N2CC(Oc3ccccc3Cl)C2)CC1=O (stereo not drawn) | -26.5
CCC(=O)N1CCC1c1cc(NC2CCCC2)nc(C)n1 (stereo not drawn) | 124.3
COCCOCC(=O)N(Cc1cccc(C)c1)C(C)C | -6.619
CC(=O)c1ccc(S(=O)(=O)N2CCC(c3n[nH]c(C)n3)CC2)cc1 | 9.052
COCCN1CCc2ncnc(N(C)C)c2CC1 | 110.9
Cc1cnn(C2CCCN(C(=O)c3cnc4ccccc4n3)C2)c1 (stereo not drawn) | -3.195

SMILES | Percent Effect [%]
CN1CC(C(=O)N2CCC(Oc3ccccc3Cl)CC2)CC1=O (stereo not drawn) | 1.662
NC(=O)CC1CCCCN1C(=O)c1cccc(C(F)(F)F)c1 (stereo not drawn) | 118.1
Cc1noc(C)c1NS(=O)(=O)c1cc(Cl)c(Cl)c(C(=O)O)c1 | -2.046
COc1ccccc1CC(C)(C)NC(=O)CC(F)(F)F | -8.852
Cc1cnn(CC(=O)NC2CCCc3cc(OC(F)F)ccc32)c1 (stereo not drawn) | -5.352
CCn1cc2c(n1)CN(Cc1cnn(C)c1)CC2COCC1CC1.O=C(O)C(F)(F)F (stereo not drawn) | 12.58
CC(C)Cc1noc(CN2CCOCC2C)n1 (stereo not drawn) | 87.61
Cc1cnn(CC2CCCN2CC(=O)Nc2cc(C)no2)c1 (stereo not drawn) | 114.2
COCC(=O)N1CCc2[nH]c(=O)ccc2C1 | -6.404
COC(=O)c1ccc(NC(C)c2ccc3c(c2)CC(=O)N3)nn1 (stereo not drawn) | 83.43
Cl.NC[C@H]1CC[C@H](c2c(C(N)=O)sc3ccccc32)CC1 | 138.4
CCn1cc(CN2CCC(NS(C)(=O)=O)CC2)cc1C#N | -7.298
CCOC(C)c1noc(CN(C)C(=O)c2cc3ccccn3c2)n1 (stereo not drawn) | 5.368
O=C(C1CCOCC1)N1C[C@H](OCc2cccnc2)[C@H]2COC[C@H]21 | 112.8
Cc1c(C2CCCN(C(=O)Cc3ccccn3)C2)n2c(nc1=O)CCC2.Cl (stereo not drawn) | -12.52
Cn1cccc1C(=O)N1C[C@@H]2CCN(c3cccnc3)C[C@@H]2C1.O=C(O)C(F)(F)F | -18.75
CN1CCCC(c2cccc(CCC(N)=O)n2)C1 (stereo not drawn) | 113.5
N#CCCN(CC1CCOC1)Cn1ccc(-c2ccsc2)n1 (stereo not drawn) | -9.852
Cc1ncnc2c1CCN(C(=O)c1cccn1C)CC2 | -19.88
O=C(O)C(F)(F)F.O=C1NC(c2ccccc2)=N[C@@]12CC[C@@H]1CN(Cc3ccccc3)C[C@@H]12 | 4.255
